PubChem BioAssay (NCI)
Compounds without any hit were thinned out: in the full panel of roughly 79,000, 15% have a hit. No stated cut-off is given here; in the data, active means growth inhibition above about 70%; inactive means the rest.

Experiments:
[1] = NCI Yeast Anticancer Drug Screen. Data for the rad50 strain (AID 155);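 further: 0% = growth of vehicle-only cultures of the same strain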; conditions: S. cerevisiae rad50 strain growth inhibition; at 50.0 µM; active compounds read high
Outline: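 Genetically altered yeast (DNA repair pathway); compound treatment; growth inhibition vs vehicle ctrl.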

[2] = NCI Yeast Anticancer Drug Screen. Data for the mec2-1 strain (AID 157); conditions: S. cerevisiae mec2-1 strain, at 50.0 µM, active compounds read high
Outline: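 Readout is yeast growth inhibition, normalised to vehicle-treated controls, in the mec2-1 strain exposed to compound.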

[3] = NCI Yeast Anticancer Drug Screen. Data for the sgs1 mgt1 strain (AID 161);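 further: 0% = growth of cultures given vehicle only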; conditions: S. cerevisiae sgs1 mgt1 strain, at 50.0 µM, active compounds read high
Outline: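 Growth of a repair-deficient yeast mutant was monitored after compound treatment and expressed as inhibition relative to vehicle-treated cultures.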

[4] = NCI Yeast Anticancer Drug Screen. Data for the cln2 rad14 strain (AID 165);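 further: 0% = growth equal to vehicle treated cultures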; conditions: S. cerevisiae cln2 rad14 strain, at 50.0 µM, active compounds read high
Outline: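 Relative to vehicle controls, growth inhibition of compound-treated cln2 rad14 yeast was recorded.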

[5] = NCI Yeast Anticancer Drug Screen. Data for the bub3 strain (AID 167); conditions: S. cerevisiae bub3 mutant strain, at 50.0 µM, active compounds read high
Outline: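 Yeast carrying a defined mutation is treated with each compound, and growth is compared with that of vehicle-exposed cells to give inhibition.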

[6] = NCI Yeast Anticancer Drug Screen. Data for the mlh1 rad18 strain (AID 175); conditions: S. cerevisiae mlh1 rad18 strain growth inhibition; at 50.0 µM; active compounds read high
Outline: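 Test agents were incubated with a yeast strain of defined genotype (DNA damage repair defect). Inhibition of growth was derived by comparison with vehicle-exposed cultures.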

Measured: growth inhibition

Cc1cc2c(=O)[nH]c(=S)[nH]c2cn1
inactive: [1] 8% | [2] 7% | [3] -11.4% | [4] -0.35% | [5] 6.8% | [6] -3.6%

CN(C)C1C=CS(=O)(=O)C1 (stereo not given)
inactive: [1] -9.55% | [2] -13.9% | [3] -4.4% | [4] -47.5% | [5] 0.95% | [6] -4.95%

Cc1ccc(NC(=O)CCSC(=O)Nc2ccc(C)cc2)cc1
inactive: [1] -1.2% | [2] -2.65% | [3] -7.05% | [4] 21.2% | [5] 8.1% | [6] 7.9%

CC1(O)C=CC2CCC1C2O (stereo not given)
inactive: [1] 11.9% | [2] -2.55% | [3] 10% | [4] 19.2% | [5] 0.15% | [6] 19.6%

CC(=O)c1cccc(N)c1
inactive: [1] -26.9% | [2] -5.75% | [3] -20.4% | [4] -23.3% | [5] -15.8% | [6] 3.1%

Cc1nc(C(F)(F)F)cc(=O)[nH]1
inactive: [1] 7.4% | [2] -3.6% | [3] 15.7% | [4] -1.25% | [5] -5.4% | [6] 51%

O=S(=O)(c1ccc(O)c(Cl)c1)c1ccc(O)c(Cl)c1
inactive: [1] 32.8% | [2] 37.5% | [3] 16.1% | [4] 36.7% | [5] 47.2% | [6] 31.1%

COc1cc2cc(OC)c3cc4c(cc3c2c(OC)c1OC)OCO4
inactive: [1] 12.2% | [2] 11.1% | [3] 19.2% | [4] 7.3% | [5] 6.6% | [6] 5.65%

O=C(O)c1ccc(S(=O)(=O)N=Nc2c(O)[nH]c3ccccc23)cc1
inactive: [1] -6.6% | [2] -5.2% | [3] -35% | [4] -1.15% | [5] -37% | [6] -7.45%

CCNC(=S)NCCc1c[nH]c2ccccc12
inactive: [1] -57% | [2] -3.55% | [3] -7.75% | [4] -0.4% | [5] 2.55% | [6] -36.6%

CCN(CC)C(=O)Oc1cc(C(=O)N(CC)CC)c(OC(=O)N(CC)CC)cc1C(=O)N(CC)CC
inactive: [1] 5.1% | [2] 8.15% | [3] -1.6% | [4] -1.4% | [5] 1% | [6] 30.1%

CC1CN(c2ccc(Cl)cc2)CC(C)(C)OC(=O)O1 (stereo not given)
inactive: [1] -12.2% | [2] -16.1% | [3] -10.6% | [4] 0.2% | [5] 5.45% | [6] -2.5%

CCN(CC)CCOC(=O)c1ccc(NC(=O)Nc2ccc(Br)cc2)cc1
inactive: [1] 4.6% | [2] -4.95% | [3] 30.1% | [4] 0.25% | [5] 8.05% | [6] 11.2%

C1OC[C@@H]([C@H]2COCO2)O1
inactive: [1] -15.4% | [2] -11.4% | [3] -7% | [4] -0.8% | [5] 1.95% | [6] -11.7%

CCOCc1cc(Cc2cc(COCC)c3cccnc3c2O)c(O)c2ncccc12
inactive: [1] 55.7% | [2] 16.7% | [3] 39.6% | [4] 10.2% | [5] 0.45% | [6] 16.2%

O=C1C=C(Nc2ccccc2C(=O)CC(=O)C(=O)Nc2ccc(Cl)c(Cl)c2)c2ccccc2C1=O
inactive: [1] -14.1% | [2] 5.7% | [3] 3.2% | [4] -30.9% | [5] -24.2% | [6] -7.15%

CC1=C(C#[N+][O-])C(C)(C)CCC1
inactive: [1] 1.05% | [2] 5.1% | [3] -2.9% | [4] 10.1% | [5] -23.9% | [6] -16.2%

c1cncc(-c2c3ccccc3cc3ccccc23)c1
inactive: [1] 22.3% | [2] -16% | [3] 2.8% | [4] -8.5% | [5] 4.8% | [6] 5.1%

O=C(Cc1ccccc1)NS(=O)(=O)c1ccccc1
inactive: [1] 5.15% | [2] -5.8% | [3] -12.3% | [4] 9.15% | [5] -3.95% | [6] 4.2%

CC(=O)Nc1cnc2c(nc3cc(C)ccn32)c1C
inactive: [1] -5% | [2] -9.1% | [3] -19.9% | [4] -9.55% | [5] -0.7% | [6] -10.2%

ClC1=C(Cl)C2(Cl)C=CC1(Cl)C2
inactive: [1] 4.05% | [2] -3.05% | [3] 4% | [4] -14.2% | [5] 1.9% | [6] 6.6%

N#Cc1sc2nc3c(c(-c4ccccc4)c2c1N)CCCC3
inactive: [1] -8.3% | [2] -4.65% | [3] -0.95% | [4] -8.4% | [5] -8.1% | [6] -5.75%

CC/C(=N/O)C(C)C(=O)CCC(=O)Nc1ccc(Cl)cc1 (stereo not given)
inactive: [1] -11.6% | [2] -7% | [3] 0.15% | [4] 7.35% | [5] 8.15% | [6] -5.65%

COC(=O)c1nc2c(n(C)/c1=N/C(=O)Nc1ccccc1)CCCC2
inactive: [1] 61.5% | [2] -2.9% | [3] 4.25% | [4] -7.65% | [5] 4.65% | [6] -50.6%

O=[N+]([O-])c1ccc(CCn2cnc3c(N(CCO)CCO)ncnc32)cc1
inactive: [1] -7.85% | [2] -0.9% | [3] 3.6% | [4] -54.3% | [5] 6.95% | [6] -14.3%

COc1cc2c(c(OC)c1OC)-c1ccc(OC)c(=O)cc1C(NC(=O)COc1ccccc1)CC2 (stereo not given)
inactive: [1] 16.5% | [2] -28.6% | [3] 15.2% | [4] 11.2% | [5] 6.95% | [6] 14.6%

C[n+]1cccc2c(=O)c3ccccc3oc21
inactive: [1] 0.8% | [2] -14.5% | [3] -6.25% | [4] -17.9% | [5] 4.65% | [6] -20.2%

CC(=O)/C(=C/N1C(=O)CC(=O)NC1=S)C(=O)Nc1ccccc1
inactive: [1] -24.8% | [2] -26.5% | [3] -39.9% | [4] 3.85% | [5] -17.5% | [6] -20.7%

CN(Cc1ccccc1)C(=O)c1ccc(Cl)cc1
inactive: [1] -1.35% | [2] 3.75% | [3] 6.25% | [4] 0.6% | [5] 1.25% | [6] -0.1%

CC(=O)Nc1cc2ccccc2oc1=O
inactive: [1] -5.5% | [2] -25.1% | [3] -4.65% | [4] 2.25% | [5] -11.8% | [6] 0.75%

CCC(=O)N1C(=O)C(C)C23c4ccccc4C(=O)N2CCCN13 (stereo not given)
inactive: [1] 4.35% | [2] -13.1% | [3] -1.8% | [4] 11.1% | [5] 1.8% | [6] 15.8%

CC1=C(O)C(=O)C2C(=O)C1C1Cc3ccccc3C21 (stereo not given)
inactive: [1] -21.1% | [2] -2.05% | [3] -24.6% | [4] -3.2% | [5] -2.1% | [6] -17.6%

Cc1cccc(C)c1NC(=O)C(=O)CC(=O)/C=C/c1ccccc1
inactive: [1] -14.5% | [2] -20.2% | [3] -30.6% | [4] 3.05% | [5] -23.1% | [6] -28.7%

CCCC(CN1CCCCC1)C(OC(=O)c1ccc(N)cc1)C(F)(F)F (stereo not given)
inactive: [1] -14.2% | [2] -13.7% | [3] 24.1% | [4] -30.8% | [5] 67.5% | [6] 22.4%

Oc1cccc2nc3cc(CN4CCOCC4)c(CN4CCOCC4)cc3nc12
inactive: [1] 8.35% | [2] -18.4% | [3] -1.05% | [4] 2.7% | [5] -26.1% | [6] -4%

Cc1ccc(S(=O)(=O)/C=C/c2ccccc2)cc1
inactive: [1] 8.15% | [2] 6.2% | [3] 1.8% | [4] -10.3% | [5] -2.45% | [6] -10.2%

O=C(O)CNCc1ccc2c(c1)OCCO2
inactive: [1] 6.7% | [2] 15.7% | [3] -10.4% | [4] -3.35% | [5] -3.5% | [6] -15.8%

NC(N)=N/N=C/c1oc(-c2ccc(S(=O)(=O)O)o2)c(-c2ccc(S(=O)(=O)O)o2)c1[N+](=O)[O-]
inactive: [1] -21.4% | [2] 9.6% | [3] -22% | [4] 6.6% | [5] -3.35% | [6] 0.95%

Brc1cc2[nH]c(-c3ccccc3)c(Br)c2c(Br)c1Br
inactive: [1] 59% | [2] 36.5% | [3] 68.5% | [4] 39.2% | [5] 14.3% | [6] 69%

Oc1ccc2ccccc2c1C=NCCS
inactive: [1] 24.9% | [2] 6.25% | [3] 2.7% | [4] -25.6% | [5] -3.4% | [6] 3.15%
